Experimental data from the supplement of paper PMC12282887.
± gives the standard deviation of the averaged measurements.

Assays:
Experiment in all cases: promoter activity interaction Z-score (Lux/OD deviation from empty-vector control); higher = stronger promoter induction by the compound
[1] = system: E. coli BW25113 acrABp lux reporter
Outline: (§1)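 Every compound was given at four 1:2 dilutions, in biological duplicates, to E. coli BW25113 carrying low-copy luxCDABE promoter reporters in wild-type or single-gene deletion backgrounds. Growth in 40 µl LB Lennox in 384-well plates at 37°C was followed by OD600 and luminescence readings every 30 min for 12 h, integrated over 0–8 h for wild type and 1–9 h for deletion strains, with wells below 10% of the median growth value excluded. Scores are Z-transformed residuals of growth-normalised luminescence fitted against a control.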

[2] = system: E. coli BW25113 ompFp lux reporter
Outline: as §1

[3] = system: E. coli BW25113 robp lux reporter
Outline: as §1

[4] = system: E. coli BW25113 soxSp lux reporter
Outline: as §1

[5] = system: E. coli BW25113 tolCp lux reporter
Outline: as §1

[6] = 0.038 µg/ml, genetic background: wild type
[7] = 0.038 µg/ml, genetic background: ΔmarA
[8] = 0.038 µg/ml, genetic background: Δrob
[9] = 0.038 µg/ml, genetic background: ΔsoxS
[10] = 0.076 µg/ml, genetic background: wild type
[11] = 0.076 µg/ml, genetic background: ΔmarA
[12] = 0.076 µg/ml, genetic background: Δrob
[13] = 0.076 µg/ml, genetic background: ΔsoxS
[14] = 0.15 µg/ml, genetic background: wild type
[15] = 0.15 µg/ml, genetic background: ΔmarA
[16] = 0.15 µg/ml, genetic background: Δrob
[17] = 0.15 µg/ml, genetic background: ΔsoxS
[18] = 0.3 µg/ml, genetic background: wild type
[19] = 0.3 µg/ml, genetic background: ΔmarA
[20] = 0.3 µg/ml, genetic background: Δrob
[21] = 0.3 µg/ml, genetic background: ΔsoxS

`Cc1c(N)nc([C@H](CC(N)=O)NC[C@H](N)C(N)=O)nc1C(=O)N[C@H](C(=O)N[C@H](C)[C@@H](O)[C@H](C)C(=O)N[C@H](C(=O)NCCc1nc(-c2nc(C(=O)NCCC[S+](C)C)cs2)cs1)[C@@H](C)O)[C@@H](OC1OC(CO)C(O)C(O)C1OC1OC(CO)C(O)C(OC(N)=O)C1O)c1cnc[nH]1` (some centres not stated) [Bleomycin] was tested, and the “promoter activity interaction Z-score” value [1, 6] was -0.161 ± 0.17, the “promoter activity interaction Z-score” value [1, 7] was -0.308 ± 0.65 and the “promoter activity interaction Z-score” value [1, 8] was 0.154 ± 0.043. The “promoter activity interaction Z-score” value [1, 9] was -0.147 ± 0.084, the “promoter activity interaction Z-score” value [1, 10] was 0.266 ± 0.09 and the “promoter activity interaction Z-score” value [1, 11] was 0.659 ± 0.35. The “promoter activity interaction Z-score” value [1, 12] was 0.241 ± 0.055, the “promoter activity interaction Z-score” value [1, 13] was 0.604 ± 0.2 and the “promoter activity interaction Z-score” value [1, 14] was 0.326 ± 0.0054. The “promoter activity interaction Z-score” value [1, 15] was 1.11 ± 0.37, the “promoter activity interaction Z-score” value [1, 16] was 0.351 ± 0.064 and the “promoter activity interaction Z-score” value [1, 17] was 0.996 ± 0.83. The “promoter activity interaction Z-score” value [1, 18] was 2.43, the “promoter activity interaction Z-score” value [2, 6] was -0.37 ± 0.33 and the “promoter activity interaction Z-score” value [2, 7] was -0.165 ± 0.44. The “promoter activity interaction Z-score” value [2, 8] was 0.0421 ± 0.23, the “promoter activity interaction Z-score” value [2, 9] was -0.165 ± 0.021 and the “promoter activity interaction Z-score” value [2, 10] was 0.414 ± 0.11. For the same compound, the “promoter activity interaction Z-score” value [2, 11] was 0.695 ± 0.073, the “promoter activity interaction Z-score” value [2, 12] was 0.642 ± 1 and the “promoter activity interaction Z-score” value [2, 13] was 1.16 ± 0.21. The “promoter activity interaction Z-score” value [2, 14] was 0.0111 ± 0.27, the “promoter activity interaction Z-score” value [2, 15] was 1.52 ± 0.35 and the “promoter activity interaction Z-score” value [2, 16] was 1.13 ± 1.2. The “promoter activity interaction Z-score” value [2, 17] was 0.608 ± 0.26, the “promoter activity interaction Z-score” value [2, 18] was 1.05 and the “promoter activity interaction Z-score” value [3, 6] was -0.227 ± 0.48. For the same compound, the “promoter activity interaction Z-score” value [3, 7] was -0.244 ± 0.084, the “promoter activity interaction Z-score” value [3, 8] was 0.0423 ± 0.14 and the “promoter activity interaction Z-score” value [3, 9] was 0.189 ± 0.027. For the same compound, the “promoter activity interaction Z-score” value [3, 10] was 0.47 ± 0.17, the “promoter activity interaction Z-score” value [3, 11] was 0.568 ± 0.18 and the “promoter activity interaction Z-score” value [3, 12] was -0.134 ± 0.47. For the same compound, the “promoter activity interaction Z-score” value [3, 13] was 0.996 ± 0.081, the “promoter activity interaction Z-score” value [3, 14] was -0.644 ± 0.27 and the “promoter activity interaction Z-score” value [3, 15] was 0.509 ± 0.081. For the same compound, the “promoter activity interaction Z-score” value [3, 16] was -0.728 ± 0.72, the “promoter activity interaction Z-score” value [3, 17] was -0.1 ± 0.21 and the “promoter activity interaction Z-score” value [3, 18] was 0.543 ± 1.9. For the same compound, the “promoter activity interaction Z-score” value [3, 19] was 0.142, the “promoter activity interaction Z-score” value [4, 6] was -0.0441 ± 0.22 and the “promoter activity interaction Z-score” value [4, 7] was 0.0426 ± 0.088. For the same compound, the “promoter activity interaction Z-score” value [4, 8] was 0.0195 ± 0.2, the “promoter activity interaction Z-score” value [4, 9] was 0.0402 ± 0.048 and the “promoter activity interaction Z-score” value [4, 10] was 0.138 ± 0.019. For the same compound, the “promoter activity interaction Z-score” value [4, 11] was 0.214 ± 0.083, the “promoter activity interaction Z-score” value [4, 12] was -0.00506 ± 0.02 and the “promoter activity interaction Z-score” value [4, 13] was 0.485 ± 0.32. For the same compound, the “promoter activity interaction Z-score” value [4, 14] was -0.0277 ± 0.085, the “promoter activity interaction Z-score” value [4, 15] was 0.277 ± 0.053 and the “promoter activity interaction Z-score” value [4, 16] was 0.343 ± 0.13. The “promoter activity interaction Z-score” value [4, 17] was 0.655 ± 0.09, the “promoter activity interaction Z-score” value [4, 18] was 0.33 ± 0.25 and the “promoter activity interaction Z-score” value [4, 19] was 0.209 ± 0.081. For the same compound, the “promoter activity interaction Z-score” value [4, 20] was 0.169 ± 0.11, the “promoter activity interaction Z-score” value [4, 21] was 0.215 and the “promoter activity interaction Z-score” value [5, 6] was -0.575 ± 0.29. The “promoter activity interaction Z-score” value [5, 7] was -0.641 ± 1.1, the “promoter activity interaction Z-score” value [5, 8] was -0.352 ± 0.023 and the “promoter activity interaction Z-score” value [5, 9] was -0.761 ± 0.52. For the same compound, the “promoter activity interaction Z-score” value [5, 10] was 0.286 ± 0.074, the “promoter activity interaction Z-score” value [5, 11] was -0.211 ± 0.3 and the “promoter activity interaction Z-score” value [5, 12] was -0.79 ± 0.62. For the same compound, the “promoter activity interaction Z-score” value [5, 13] was 0.828 ± 0.64, the “promoter activity interaction Z-score” value [5, 14] was -0.851 ± 0.45 and the “promoter activity interaction Z-score” value [5, 15] was 0.213 ± 1.1. For the same compound, the “promoter activity interaction Z-score” value [5, 16] was 0.777 ± 1.4, the “promoter activity interaction Z-score” value [5, 17] was 0.0492 ± 0.52 and the “promoter activity interaction Z-score” value [5, 18] was 0.571 ± 0.23. The “promoter activity interaction Z-score” value [5, 19] was 0.356, the “promoter activity interaction Z-score” value [5, 20] was -0.851 ± 0.56 and the “promoter activity interaction Z-score” value [5, 21] was 1.73 ± 0.26.
